Molecules are shown by their SMILES. About 2,100 (3.2%) of roughly 65,000 compounds showed an effect of 50% or more. The median lay at about -52%. Many of the other results were omitted from the sample, so strong results are more common in it than they were.

The experiment deals with Plasmodium falciparum. Description: Screen against P. falciparum Asexual Blood Stage (ABS), at 5uM. To be noted: tested at 5 uM. The format is functional, Dd2.
For the molecule `Nc1cc(-c2c[nH]nc2C2CCN(C(=O)C3CCCC3)C2)ccn1` (stereo unspecified), the INHIBITION is listed as -27.3%.
`COc1cc(CCC(=O)N2CCC(c3cc4ncccc4[nH]3)CC2)on1`: the INHIBITION is -0.239%.
Then `O=C(CN1CCCC1Cn1cncn1)Nc1ccc(Cl)cn1` (stereo unspecified), with -112%.
`N#CCCCOc1cccnc1NC(=O)Cc1ccccc1F`: the INHIBITION is recorded as -150%.
As to `Cc1nn(-c2ccccc2)c(C)c1-c1ccnc(N2CCCNCC2)n1`, the INHIBITION is 66.9%.
In the case of `OC1(CNCCN2CCc3ccccc32)CNCCOC1` (stereo unspecified) it was -0.439%; in that of `Cc1ccc(CN2C[C@@H]3CN(CC4CCOCC4)CCO[C@@H]3C2)s1`, -95.1%.
Regarding `c1ccc(COc2cccc(CNC3CCc4ncnn4C3)c2)cc1` (stereo unspecified), the INHIBITION is on record as 24.8%.
In the case of `Cc1nc(C)c(C(=O)NCCn2nc3ccccn3c2=O)s1` it was -42%; in that of `O=c1[nH][nH]cc1-c1ccnc(NCCN2CCCCC2)n1`, -153%; in that of `COc1ccc(CNCCc2cc(F)cc3c2OCOC3)c(OC)c1`, 55.4%.
Then `CC(C)OCc1ccc(CNc2cncc(-n3cccn3)n2)cc1`, with -83.1%; and `CC1CCN(CCCNS(=O)(=O)Cc2ccccc2F)CC1`, with 28.5%.
As for `Cc1nn(C)c(N2CCOCC2)c1CNC1CCc2ccccc21` (stereo unspecified), the INHIBITION was 45.3%.
As for `OC1(CNCc2ccc(F)c(C(F)(F)F)c2)CCSCC1`, the INHIBITION is 56.4%.
In the case of `Cc1nc(COC(=O)c2cccc3c2OCCO3)no1` it was -17%; in that of `COc1cccc(C(=O)N2C[C@@H](c3ccccc3)[C@@H]3NCCCC[C@@H]32)c1`, 16.7%; in that of `CCc1csc(C2CCCN(C(=O)c3ncccn3)C2)n1` (stereo unspecified), -94%.
Turning to `Cc1csc(Nc2cc(C3CN(C(C)C)C3)nc(C)n2)n1`, the INHIBITION is given as -3.32%.
In the case of `CCC(C(=O)N1CCS(=O)(=O)CC1)n1cccn1` (stereo unspecified) it was -77.5%; in that of `CSCc1cc(F)ccc1CNC(=O)N1CCCC(CO)C1` (stereo unspecified), -126%; in that of `C[C@@H](CO)NC(=O)c1ccc2nc(NS(C)(=O)=O)sc2c1`, -104%.
With `CCn1cc(NC(=O)CCc2ccc3c(c2)OCCCO3)cn1`, the INHIBITION is reported as -127%.
Then `CN(Cc1cccnc1)C1CC2(CCN(Cc3ccccn3)CC2)C1`, with 10.3%.
In the case of `O=C(NCc1ccco1)c1cccc(C(=O)NCc2ccco2)n1`, the INHIBITION was -31%.
In the case of `Cc1c(CN2CC[C@@H](N3CCC(O)CC3)[C@H](O)C2)[nH]c2ccc(Cl)cc12` it was 54.6%.
In the case of `Cc1nn(C)c(C)c1C(=O)NC(C)CC(=O)c1cccs1` (stereo unspecified) it was -35.4%; in that of `Cc1cccc(CN2CCCC3(CCC(=O)N3CCN(C)C)CC2)n1` (stereo unspecified), 45.5%; in that of `CCNC(=O)[C@@H]1C[C@@H](N)CN1Cc1ccc2cccc(Cl)c2n1`, 31.4%.
In the case of `CC1CCN(S(=O)(=O)c2cccnc2)c2ccccc2S1` (stereo unspecified) it was 55%; in that of `CCc1ccc(C2CC(=O)Nc3cc(OC)c(NS(C)(=O)=O)cc32)o1` (stereo unspecified), -121%.
Turning to `O=C(c1ccoc1)N1CCOC2(COCCN(CC3CC3)C2)C1` (stereo unspecified), the INHIBITION came to -17.6%.
In the case of `N#CCCN(C(=O)CN1CCCC1Cc1ccccc1)c1ccccc1` (stereo unspecified), the INHIBITION was 22.1%.
Then `CCN1CCc2cc(-c3cncn3CC(=O)NC(C)(C)C)ccc21`, with 66.2%; and `c1ccc(-c2nc3c(c(NCCc4c[nH]cn4)n2)CCNC3)cc1`, with 51.1%; and `CCc1nnsc1C(=O)NCc1nnc2n1CCC2`, with -217%.
Consider `COCCNC(=O)c1nnc2ccc(N3CCOCC3)cc2n1`, for which the INHIBITION came to -19.6%.
For `COCC1(Nc2nc(C)nc3c2cnn3C)CCCC1`, the INHIBITION is on record as -142%.
As to `Cc1cc2ccccc2n1CCC(=O)N1CCC2(CC1)CNC(=O)C2`, the INHIBITION is -33.5%.
Then `CC(=O)N1CC[C@H](c2nc3cc(F)ccc3o2)C1`, with -105%; and `CCN1C(=O)CC(c2ccccc2)C12CCN(CC1CCOCC1)CC2` (stereo unspecified), with 50.3%.
As for `COc1ccc(C)cc1CN(Cc1ncc(C)o1)C1CCN(C)C1` (stereo unspecified), the INHIBITION was 38.7%.
In the case of `Cc1ccc(CN2CCc3c(nnn3C)C2COCc2ccccc2)s1` (stereo unspecified) it was -109%; in that of `OC1(Cn2ccc3ncccc32)CCN(Cc2cccs2)CC1`, 4.9%.
In the case of `COc1cc2c(cc1CN1CCCCC1CN1CCOCC1)CCC2` (stereo unspecified) it was 65.9%; in that of `Cc1cccc(C(C(=O)N(C)Cc2ccon2)N(C)C)c1` (stereo unspecified), -2.4%.
In the case of `Cc1n[nH]cc1CNC1CCN(c2ccc(F)cc2)CC1` it was -38.1%; in that of `Cn1ccnc1-c1nccn1-c1cccc(CN2CCCC2)c1`, -2.05%; in that of `CN1CCCn2c(nc(CNS(=O)(=O)C3CC3)cc2=O)C1`, -41.3%.
With `CCOc1ncccc1CNC(=O)c1c(C)oc(C)c1C`, the INHIBITION worked out at 58.4%.
As to `CC(C)[C@H](NS(C)(=O)=O)C(=O)NCc1cc(-c2ccco2)nn1C`, the INHIBITION was determined as -141%.
In the case of `Cn1cc(CN2C[C@H]3CCC[C@@]3(COCC3CC3)C2)cn1` it was 54.1%.
In the case of `CN(CCOCC(F)(F)F)CC1CCN(CCO)CC1` it was 19.4%.
In the case of `COCCC(=O)N1CCCC2(CCC(=O)N2CCOC)CC1` (stereo unspecified) it was -122%; in that of `Cc1cnn(CC2CCCN2C(=O)Cc2cccs2)c1` (stereo unspecified), -35.5%; in that of `O=C(c1ccco1)N1CCCC(c2cc(C(F)(F)F)n3ncnc3n2)C1` (stereo unspecified), 4.5%.
Turning to `Nc1ccc(CC2CCCN(Cc3c[nH]cn3)C2)nn1` (stereo unspecified), the INHIBITION was -87%.
Then `CC1(C)CC(N(Cc2ccccc2)Cc2cccnc2)CC(C)(C)N1`, with 54.6%; and `CC(CN1CCCC1=O)NC(=O)Nc1ccccc1Cn1cccn1` (stereo unspecified), with -4.06%; and `Cc1cnn(CCCOc2ccc3c(c2)OCO3)c1`, with -30.8%.
On to `CC(C)n1nc(CN2CCCC2)c2c1CN(CC1CC1)CC2`, for which the INHIBITION stood at 55.7%.
Then `Cc1ccc(CN2CCN(C(=O)c3ccc(CO)cc3)C(C)C2=O)cc1` (stereo unspecified), with -121%; and `CN(Cc1cn2ccccc2c1C#N)C1CCCN(c2cccnn2)C1` (stereo unspecified), with -92.9%.
Then `CC(C)(C)c1cc(C(=O)NCCN2CCCS2(=O)=O)[nH]n1`, with 34.4%; and `CC1CN(Cc2cccnc2)CCN1c1ccc2nncn2n1` (stereo unspecified), with 10.1%; and `O=C(c1cccc2cccnc12)N1CCCC(n2ccnc2)C1` (stereo unspecified), with 55.4%.
Regarding `O=C(CN1CCOCC1)N(c1ccccc1)c1ccccc1`, the INHIBITION came to -110%.
Then `O=C(Nc1nc2c(s1)CNCC2)C1CC1`, with -117%; and `O=C1C[C@@H]2CC[C@H](CN1)N2C(=O)Cc1ccsc1`, with -114%; and `N[C@@H]1CCN(Cc2ccccc2CS(=O)(=O)c2ccccc2)C[C@H]1O`, with -23.3%.
Regarding `c1ccc(-c2cnc(CN3CCn4c(nnc4C4CC4)C3)o2)cc1`, the INHIBITION was -8.02%.
Turning to `CN1CCN([C@H]2CCN(C(=O)c3cc(Cl)cn3C)C[C@H]2CCCO)CC1`, the INHIBITION was -28.7%.
Then `CCN1CCC(CNS(=O)(=O)N2CCc3ccccc3C2)C1` (stereo unspecified), with 53.9%.
With `CN1CCCN(c2nccc(-c3cc(C(=O)O)ccn3)n2)CC1`, the INHIBITION is reported as -113%.
Then `Cc1nn(C)c(C)c1CN(C)CC1(O)CCCN(C)C1` (stereo unspecified), with -56.8%.
In the case of `COc1ccc(CN(Cc2cncn2C)CC2CCCO2)c(OC)c1` (stereo unspecified) it was -22.7%.
Then `CCn1nnc2c1C(COCCN(C)C)CN(Cc1ccco1)C2` (stereo unspecified), with -67.6%; and `Cc1nccn1CCC1CCCCN1Cc1cccc(CCN)c1` (stereo unspecified), with 59.8%.
With `COc1ccc2[nH]c3c(c2c1)CN(c1cc(NCCO)nc(N)n1)CC3`, the INHIBITION is on record as -52.4%.
In the case of `Cc1nn(C)c(N2CCOCC2)c1CNCc1nccs1`, the INHIBITION is on record as -58.2%.
In the case of `N#Cc1cccc(C(=O)N2CCN(c3ncccn3)CC2)c1` it was -150%; in that of `CCS(=O)(=O)N1CCC(C(=O)NC(Cc2ccsc2)c2nccs2)CC1` (stereo unspecified), -83.8%; in that of `O=c1occ(CN2CCCCCC2)c(O)c1CN1CCCCCC1`, 55.5%.
Then `Cc1cnc(NC(=O)c2csc(NCC(C)C)n2)s1`, with -175%.
Consider `CN(C)CCOCC1CN(Cc2cccs2)Cc2ccnn2C1` (stereo unspecified), for which the INHIBITION amounted to 63.4%.
With `CCN(CC1CCOC1)S(=O)(=O)Cc1ccccc1Cl` (stereo unspecified), the INHIBITION is listed as -53.1%.
For `Cn1cnnc1C1CCCN(C(=O)NCCn2ccnc2)C1` (stereo unspecified), the INHIBITION is -164%.
Consider `CCc1c(C)sc2ncnc(N3C[C@H](O)[C@@H](N4CCCC4)C3)c12`, for which the INHIBITION is 62%.
For the molecule `Cc1cc2c(cc1Cl)C=CC1(CCN(CC(=O)N3CCOCC3)CC1)O2`, the INHIBITION is recorded as 67.6%.
For `O=C(C1CC1)N1CCC2(CC1)COCCN2Cc1ccc(F)cc1`, the INHIBITION is reported as -40.7%.
For the molecule `CN1C(=O)CN(C(=O)c2ccc(=O)n(C)c2)c2ccccc21`, the INHIBITION is on record as -50.5%.
As to `CCN1CCC(CNCc2cc(OC)ccc2OC)C1` (stereo unspecified), the INHIBITION was 57.9%.
Then `CN1C(Cn2cccn2)C[C@@H]2CN(Cc3cnn(C)c3)CC[C@@H]21` (stereo partly specified), with -48.5%; and `COC(=O)c1ccc(S(=O)(=O)NC2CNC(=O)C2)cc1` (stereo unspecified), with -28.8%; and `NC(=O)C1CN(Cc2c(O)ccc3oc4c(c23)CCCC4)CCO1` (stereo unspecified), with -23.1%.
Take `CC(C)CS(=O)(=O)N1CCC2(CN(c3cccc(F)c3)C(=O)CN2C)C1` (stereo unspecified): the INHIBITION is given as -101%.
Take `Cc1ccc(N2CCc3ncnc(C4CC4)c3CC2)nn1`: the INHIBITION was -150%.
Then `Cc1ccc(-c2noc(CN3CCOC(Cn4cccn4)C3)n2)cc1` (stereo unspecified), with -105%; and `Cc1cc(C(=O)NCc2ccnc(N3CCOCC3)c2)c(C)s1`, with 50.6%.
In the case of `COC(=O)[C@@H]1CCCN1C(=O)c1cn(C/C=C/c2ccccc2)nn1`, the INHIBITION is on record as -29.2%.
Then `CC(=O)Nc1ncc(S(=O)(=O)Nc2ccc3c(c2)OCCO3)s1`, with -316%.
With `CCc1n[nH]c(C(=O)N2CCN(c3ccc4ccccc4c3)CC2)c1C`, the INHIBITION was -8.02%.
As to `Cc1cc2[nH]c(CN3CCCCC3c3cccc(F)c3)cc(=O)n2n1` (stereo unspecified), the INHIBITION is recorded as -64.9%.
Then `CCc1nnc2n1CCN(C(C(=O)NC1CC1)c1ccccc1)C2` (stereo unspecified), with -119%.
Regarding `O=C(c1csc(-c2ccc(C(F)(F)F)cc2)n1)N1CCCNCC1`, the INHIBITION was determined as -4.67%.
In the case of `c1ccc(Oc2ccc(OC34CCCN(CC3)C4)cc2)cc1` (stereo unspecified) it was 40.7%.

Values taken from ChEMBL document CHEMBL4513216, “Probing the Open Global Health Chemical Diversity Library for Multistage-Active Starting Points for Next-Generation Antimalarials” (ACS Infect Dis, 2020).
